sEH act: soluble epoxide hydrolase (human) activation. P34913. purified human sEH enzymatic activity, activator screen. activation, % at 2 µM. actives 0.04% (n = 91,000); in the data active = activation above about 37%
CYP2C9 inh: human CYP2C9 inhibition; P11712; actives 20% (n = 96,000); inhibition, % at 5 µM; AID 777; CYP2C9 Supersomes, luciferin-H conversion, luminescence;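 active = blocking of liver enzyme CYP2C9 beyond about 50% at 5 µM, limit read from the data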
sEH inhibitor: blocks human soluble epoxide hydrolase activity | P34913 | inhibition, % at 2 µM | recombinant human sEH enzymatic activity assay | actives 0.34% (n = 91,000) | AID 707; in the data active = inhibition above about 80%
CYP2C19 inh: inhibitors of human CYP2C19. P33261. CYP2C19 Supersomes, luciferin-H EGE luminescence, 30 min. inhibition, % at 5 µM. AID 778. actives 21% (n = 96,000);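 active = CYP2C19 inhibition above a set limit at 5 µM in the primary screen, cut at about 50% in these data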;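 note: plate controls were negative control wells for no effect and 2.5 mM tranylcypromine positive control for full effect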
Target sequence (P33261 whole entry, looked up): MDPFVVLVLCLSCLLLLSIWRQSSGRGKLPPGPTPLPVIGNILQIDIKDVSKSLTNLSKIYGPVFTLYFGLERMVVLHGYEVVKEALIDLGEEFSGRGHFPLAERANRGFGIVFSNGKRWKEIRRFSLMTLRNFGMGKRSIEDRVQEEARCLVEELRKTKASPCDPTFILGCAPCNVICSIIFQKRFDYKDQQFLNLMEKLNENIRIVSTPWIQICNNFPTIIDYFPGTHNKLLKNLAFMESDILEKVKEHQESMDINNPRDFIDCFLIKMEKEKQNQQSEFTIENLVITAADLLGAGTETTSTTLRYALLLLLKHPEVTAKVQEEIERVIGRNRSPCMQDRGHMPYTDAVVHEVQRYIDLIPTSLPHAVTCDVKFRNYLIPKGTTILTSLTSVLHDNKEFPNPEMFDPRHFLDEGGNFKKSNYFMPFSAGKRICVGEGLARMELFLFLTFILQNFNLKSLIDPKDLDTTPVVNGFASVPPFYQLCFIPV
CYP2C9 activ: activators of human CYP2C9; recombinant CYP2C9, luciferin-H conversion, luminescence; hits give high values; factor 1 = untreated enzyme, 0 = blocked; activation factor at 5 µM; actives 1.4% (n = 96,000); AID 1024;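 active = activation factor of 2 or more for CYP2C9 at a 5 µM dose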;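 note: 0 = sulfaphenazole-blocked wells and 1 = vehicle-only wells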
CYP2C19 act: increases human CYP2C19 enzyme activity; P33261; recombinant CYP2C19, luciferin-H EGE luminescence; hits give high values; 0 = fully inhibited enzyme, 1 = untreated enzyme; activation factor at 5 µM; 96,000 tested, under 10 active;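 active = activation factor of at least 2 at 5 µM in the primary screen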;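 note: 0 = wells with 2.5 mM tranylcypromine and 1 = vehicle-only wells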
Numbers without * were called inactive; · = not tested or not shown. A selection: hits, their analogues and other compounds. The true share with any hit is near 27%.

SMILES	sEH act	CYP2C9 inh	sEH inhibitor	CYP2C19 inh	CYP2C9 activ	CYP2C19 act
CCSc1nnc(-c2cccc(S(=O)(=O)N(CC)CC)c2)n1Cc1ccccc1	6.8	76.5*	-8.5	90.5*	0.2	0.1
CCn1c(SCC(=O)Nc2ccc3c(c2)OCO3)nc2c1c(=O)n(C)c(=O)n2C	-4.3	36.8	5.8	15.1	0.6	0.8
S=c1[nH]nc(CSCc2ccccc2Cl)n1-c1ccccc1	7.0	75.6*	-8.6	72.3*	0.2	0.3
COCCNC(=O)c1cc2oc3ccccc3c2n1C	-2.3	79.4*	5.4	90.4*	0.2	0.1
COC(=O)c1cccc(NS(=O)(=O)c2ccc(NC(C)=O)cc2)c1C	1.5	-36.5	-0.3	38.3	1.4	0.6
COC(=O)[C@H](CCSC)NC(=O)Nc1cc(C)ccc1C	3.9	0.0	0.5	3.0	1	1
CCCn1nnnc1SCC(=O)Nc1ccc(F)cc1	0.4	19.2	-0.9	96.3*	0.8	0
COc1ccc(C(=O)COc2ccccc2N2C(=O)C3C4C=CC(C4)C3C2=O)cc1 (centres undefined)	10.2	11.5	-11.7	8.4	0.9	0.9
CCCCSC1(SCCCC)N=C(N)C2(C#N)C(c3ccccc3)NC(C)=C(C)C12C#N (centres undefined)	-5.2	14.8	4.8	57.1*	0.9	0.4
CCN1C(=O)C(O)(CC(=O)c2cc(C)ccc2C)c2ccccc21 (centres undefined)	-12.1	-1.8	11.2	44.3	1	0.6
C=CCOc1ccc(CNC(C)(C)CO)cc1OCC	4.4	14.7	-5.7	39.9	0.9	0.6
O=C1c2ccccc2NC(c2ccc3c(c2)OCCO3)N1c1ccc2c(c1)OCCO2 (centres undefined)	·	94.4*	·	79.4*	0.1	0.2
O=C1c2ccccc2C(O)N1Cc1ccc2c(c1)OCO2 (centres undefined)	7.5	3.3	-8.4	82.8*	1	0.2
O=C(CSc1nc2c(sc3ccccc32)c(=O)n1CCO)NCc1ccco1	-7.4	42.8	4.6	22.8	0.6	0.8
CCn1c(SCC(=O)N2CCN(c3ccc(F)cc3)CC2)nnc1-c1ccncc1	3.0	26.7	-6.0	19.1	0.7	0.8
COC(=O)/C(=C(/F)SCC(C)=O)C(F)(F)F	1.4	69.2*	-2.3	7.4	0.3	0.9
C=CCn1c(SCC(=O)NCC(=O)OCC)nnc1-c1ccccn1	-5.4	1.9	3.2	1.3	1	1
CCOC(=O)c1c(NC(=O)CSc2nnc(-c3cccc(C)c3)n2CC)sc(C(C)=O)c1C	0.4	94.3*	0.0	45.1	0.1	0.5
CNc1oc(C)nc1S(=O)(=O)c1ccccc1	-3.3	-2.8	4.5	-0.5	1	1
Cc1ccccc1CN1C(=O)C(O)(CC(=O)c2ccncc2)c2ccccc21 (centres undefined)	1.5	40.6	-0.8	90.5*	0.6	0.1
Cc1ccc(C(C#N)c2ccc3c(C(F)(F)F)cc(C(F)(F)F)nc3n2)cc1 (centres undefined)	-8.3	83.9*	8.0	24.5	0.2	0.8
Cc1cc(NC(=O)CSc2nc3c(sc4ccccc43)c(=O)n2CCCN2CCOCC2)n[nH]1	1.0	19.8	-2.3	52.0*	0.8	0.5
CC(C)C(C)(C#N)NC(=O)CSc1nnc(-c2ccncc2)n1Cc1ccccc1 (centres undefined)	-5.1	51.8*	4.7	80.1*	0.5	0.2
COc1cccc(C2c3c(-c4cc(Cl)c(C)cc4O)n[nH]c3C(=O)N2Cc2cccnc2)c1 (centres undefined)	8.1	72.0*	-11.0	42.8	0.3	0.6
O=C1C=C(Nc2cccc(O)c2)CC(c2ccco2)C1 (centres undefined)	-4.5	·	7.5	·	·	·
SMILES	sEH act	CYP2C9 inh	sEH inhibitor	CYP2C19 inh	CYP2C9 activ	CYP2C19 act
O=C(Nc1nc2c(s1)COc1ccccc1-2)c1cccs1	12.8	62.8*	-8.8	36.2	0.4	0.6
CN(C)c1ccc(/C=N/NC(=O)CN(c2cccc(Cl)c2)S(C)(=O)=O)cc1Br	-44.2	50.9*	45.2	25.5	0.5	0.7
CCN1C(=O)/C(=C\c2ccc3c(c2)OCO3)C(C(=O)OC)=C1C	9.7	39.0	-7.2	15.1	0.6	0.8
CCOC(=O)c1c(C)n(C)c2ccc(OC)c(NC(=O)CCN3CCSCC3)c12	2.6	44.2	-1.6	21.6	0.6	0.8
CN1CCc2c(sc3c2C(=O)NC(c2cccc(OC(=O)c4cccs4)c2)N3)C1 (centres undefined)	·	13.7	·	-14.0	0.9	1.1
CCc1ccc(NC(=O)CCn2cccc2)cc1	-9.5	22.9	8.4	71.1*	0.8	0.3
COc1ccc(NS(=O)(=O)c2ccc3c(c2)n(C)c(=O)n3C)cc1	-5.7	74.1*	3.8	27.1	0.3	0.7
COc1ccc(N(CC(=O)NCCC2=CCCCC2)S(C)(=O)=O)cc1	7.0	68.9*	-7.6	56.9*	0.3	0.4
Cc1cccc(C)c1NC(=O)CSCc1cccc(CSCC(=O)Nc2c(C)cccc2C)n1	12.2	17.4	-10.1	7.4	0.8	0.9
CCC(CC)NC(=O)CSc1nnc(-c2ccc(OC)cc2)n1C(C)C	3.1	20.7	-5.0	-11.7	0.8	1.1
CCCCOc1ccc(CSc2ncn[nH]2)cc1	-5.0	73.0*	1.7	93.3*	0.3	0.1
CCc1nc2sc3c(c2c(=O)n1NC(=O)CCl)CCCC3	2.7	75.8*	-2.6	20.3	0.2	0.8
Cc1cc2cc(CNC(=O)c3cc4ccccc4o3)ccc2n1C	·	24.5	·	22.1	0.8	0.8
O=C(NCc1ccco1)c1cccs1	1.2	10.6	0.5	12.6	0.9	0.9
Cc1oc(CC(C)C)cc1C(=O)Nc1ccc(C(=O)O)cc1	7.7	2.0	-7.1	-1.0	1	1
CCCCOc1ccc(-c2nnc(-c3ccncc3)o2)cc1	·	54.4*	·	96.2*	0.5	0
COC(=O)[C@H](C)NC(=O)Nc1ccc(Oc2ccccc2)cc1	-7.7	20.8	8.3	37.0	0.8	0.6
CCOC(=O)N1CCC(NC(=O)c2cn(-c3ccc(OC)cc3)c(=O)c3ccccc23)CC1	-9.4	90.5*	11.9	90.9*	0.1	0.1
CCOC(=O)Nc1ccc(NS(=O)(=O)c2ccc(C)cc2)cc1	-1.6	95.9*	3.6	99.1*	0	0
C=CCc1ccc(OCCOCCOc2ccccc2[N+](=O)[O-])c(OC)c1	16.5	76.6*	-16.9	85.1*	0.2	0.1
CCCC1C2CN(C(C)C)CC=C2C(C#N)=C(N)C1(C#N)C#N (centres undefined)	-3.5	-18.3	5.1	5.8	1.2	0.9
O=C(Nc1ccccc1Cl)N1CCN(c2ccccn2)CC1	-7.1	·	8.4	·	·	·
Cc1cccc(NC(=O)Cc2coc3ccc4ccccc4c23)n1	1.6	-127.4	-1.8	88.0*	2.3*	0.1
Cc1ccc(SCC(=O)NCCN2C(=O)CSC2=O)cc1C	11.2	-28.1	-9.1	97.0*	1.3	0
O=c1c([N+](=O)[O-])c(N2CCCCCC2)c2ccccc2n1-c1ccccc1	7.5	7.4	-4.6	0.2	0.9	1
